Compound activity as filed in PubChem.
DAGLB inh = DAGLB lipase inhibitors, primary screen, biochemical, fluorescence, HTS; Diacylglycerol lipase-beta (Homo sapiens), Q8NCG7; hit rate 0.059% among 340,000; inhibition, % at 5.17 µM; AID 504411, 2011; HEK293T DAGLB membrane lysate, EnzChek fluorogenic substrate; in the data active = inhibition above about 34%;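 also: 0% = enzyme with vehicle and 100% = wells lacking enzyme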
Target sequence (Q8NCG7 whole entry, looked up): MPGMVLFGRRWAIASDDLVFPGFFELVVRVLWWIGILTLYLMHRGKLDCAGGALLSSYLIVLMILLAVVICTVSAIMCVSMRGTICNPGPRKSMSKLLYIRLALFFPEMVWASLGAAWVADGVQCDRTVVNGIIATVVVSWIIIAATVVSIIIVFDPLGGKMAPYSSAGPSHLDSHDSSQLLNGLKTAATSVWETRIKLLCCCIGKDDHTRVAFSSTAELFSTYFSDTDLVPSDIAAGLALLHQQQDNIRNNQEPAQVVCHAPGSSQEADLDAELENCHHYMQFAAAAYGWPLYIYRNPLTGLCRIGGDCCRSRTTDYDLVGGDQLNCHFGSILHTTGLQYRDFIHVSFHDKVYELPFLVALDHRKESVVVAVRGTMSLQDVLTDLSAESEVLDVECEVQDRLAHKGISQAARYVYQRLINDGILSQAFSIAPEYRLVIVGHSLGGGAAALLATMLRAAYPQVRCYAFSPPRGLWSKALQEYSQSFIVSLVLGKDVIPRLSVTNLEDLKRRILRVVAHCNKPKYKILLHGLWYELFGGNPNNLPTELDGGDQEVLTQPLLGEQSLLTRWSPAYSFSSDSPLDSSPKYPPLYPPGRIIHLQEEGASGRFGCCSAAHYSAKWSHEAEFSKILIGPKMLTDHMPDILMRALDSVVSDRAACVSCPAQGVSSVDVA
rCAG binder = binders of r(CAG) RNA repeats, primary screen, biochemical, fluorescence. hit rate 1.3% among 370,000. r(CAG) RNA repeat, TO-PRO-1 dye displacement fluorescence. AID 651821, 2012. inhibition, % at 3 µM;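 active = inhibition above the plate cutoff, the mean of all test compounds on that plate plus 3 SD, cut at about 35% in these data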;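 also: 0% = DMSO alone and 100% = 100 µM mitoxantrone as full dye displacement; higher means more dye released from RNA so lower well fluorescence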
MsrA inhibitor = bovine MsrA enzyme inhibitors, primary screen, biochemical, absorbance, HTS; Methionine sulfoxide reductase A (Bos taurus); AID 651718, 2012; purified bovine MsrA, absorbance read-out; hit rate 0.75% among 360,000; inhibition, % at 15.5 µM; in the data active = inhibition above about 4.5%;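 also: 0% = vehicle wells with enzyme and 100% = reference inhibitor wells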
NadD inh = inhibitors of S. aureus NadD, primary screen, biochemical, colorimetric, uHTS; hit rate 0.78% among 360,000; purified NadD enzyme, colorimetric absorbance read-out; inhibition, % at 20 µM; Nicotinate-nucleotide adenylyltransferase NadD (Staphylococcus aureus N315); in the data active = inhibition above about 26%
bovine MsrA act = bovine MsrA enzyme activators, primary screen, biochemical, absorbance, HTS; Methionine sulfoxide reductase A (Bos taurus); purified bovine MsrA, absorbance read-out; activation, % at 10.6 µM; hit rate 0.3% among 360,000; in the data active = activation above about 7.5%;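 also: 0% = vehicle and 100% = reference activator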
DSG3 Ab inh = inhibitors of pemphigus antibody binding to DSG3, primary screen, biochemical, bead-based, flow cytometry, scFv-GFP; Desmoglein-3 (Homo sapiens), P32926; DSG3-coupled beads, scFv-anti-DSG3-GFP binding; hits give low values; binding (percent of control), % at 10 µM; hit rate 0.48% among 310,000; AID 588358, 2011;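 active = binding more than 3 SD below its plate's average and above zero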;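 also: hits lower antibody fragment binding to DSG3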
rCAG bind conf = small molecules binding CAG repeat RNA – biochemical, fluorescence, confirmation; inhibition, % at 3 µM; hit rate 70% among 4,300; shares compounds with rCAG binder; r(CAG) RNA repeat, TO-PRO-1 dye displacement fluorescence;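 active = inhibition above a per-plate cutoff, the mean inhibition of sample wells plus 3 SD, cut at about 35% in these data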;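 also: loss of TO-PRO-1 fluorescence as compound displaces dye from 1x1 AA loop RNA; 0% = DMSO only wells and 100% = 100 µM mitoxantrone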
DNA CAG counter = displacement of TO-PRO-1 from CAG DNA duplex, counter-screen for rCAG RNA repeat binder project, biochemical, fluorescence, TO-PRO-1 dye, d(CAG) DNA oligo. shares compounds with rCAG binder. d(CAG) DNA oligo TO-PRO-1 dye displacement. inhibition, % at 3 µM. hit rate 94% among 4,300;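 active = inhibition above its plate's cutoff, the mean test-well inhibition plus 3 SD, cut at about 4.8% in these data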;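 also: 0% = DNA dye mix with DMSO and 100% = 100 µM mitoxantrone; hits displace the dye from DNA and so lower well fluorescence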
* hit, by the source's call; nt = no result given. Most compounds without a hit are left out; they make up all but 3.2% or so of the library.

SMILES	DAGLB inh	rCAG binder	MsrA inhibitor	NadD inh	bovine MsrA act	DSG3 Ab inh	rCAG bind conf	DNA CAG counter
Cc1cccc(NC(=O)c2cccc(NS(=O)(=O)c3ccc(Cl)cc3)c2)c1	-1	nt	nt	-3	-2	101	nt	nt
COc1ccc(Cc2nnc(NS(=O)(=O)c3ccc([N+](=O)[O-])cc3)s2)cc1	7	44*	1	5	-4	98	49*	17*
COc1cccc2cc(-c3ccccc3)oc12	nt	1	-1	-4	-1	102	nt	nt
COc1ccc(CN(C)C(=O)C2CSC3(C)CCC(=O)N23)c(OC)c1 (stereo unspecified)	-3	0	0	5	0	98	nt	nt
O=C(O)CCCCCN1C(=O)/C(=C/c2cn(-c3ccccc3)nc2-c2cccs2)SC1=S	7	57*	0	31*	-2	nt	69*	39*
O=C(NC1CCCC1)c1ccc(COc2ccccc2)o1	nt	3	nt	nt	nt	nt	nt	nt
O=C1c2c(-c3ccc(Br)cc3)noc2CCN1Cc1cn(-c2ccccc2)nn1	nt	4	0	nt	nt	nt	nt	nt
Cc1ccc(Cc2nnc(SCC(=O)Nc3ccccc3Cl)[nH]c2=O)cc1	8	16	0	2	0	99	nt	nt
Cc1ccc(S(=O)(=O)NC(=O)Nc2cc(C)ccc2F)cc1	-3	6	-2	-1	-14	99	nt	nt
CC1(C(=O)Nc2ccc3c(c2)OCO3)Cc2c(-c3cccc(C(N)=O)c3)ccnc2O1 (stereo unspecified)	nt	2	-1	-3	-6	nt	nt	nt
COc1cc(NC(=O)Nc2ccc(Cl)c(Cl)c2)c(C(=O)O)cc1OC	0	70*	1	-5	-2	101	54*	15*
CCOc1ccc(/C=C2\SC(=S)N(NS(=O)(=O)c3ccc(C)cc3)C2=O)cc1OC	14	83*	-1	11	-3	98	76*	41*
c1coc(-c2nnc3sc(Cc4cccs4)nn23)c1	2	36*	1	2	-8	93	9	5.2*
C[C@H]1COc2cc(N3CCSCC3)ccc2S(=O)(=O)N1C	nt	2	nt	nt	nt	nt	nt	nt
CC(C)(C)C1CCc2c(sc3nc(SCC(=O)O)nc(N)c23)C1 (stereo unspecified)	3	36*	0	5	-5	93	42*	10*
Cc1cccc(OCC(=O)Nc2ccc(S(=O)(=O)Nc3onc(C)c3C)cc2)c1C	2	41*	-1	-3	-4	104	26	6.5*
COc1ccc([C@H]2C[C@H](n3cc(COC(=O)c4ccccc4)nn3)[C@@H](O)CN2CC2CCCCC2)cc1	-2	5	1	0	-1	108	nt	nt
CCc1nnc(NC(=O)c2ccc(OC)cc2)s1	0	-4	-1	-6	-3	92	nt	nt
CC1(OC(=O)CCc2ccccc2)C(=O)C=C2C=C(c3ccc(C#N)cc3)N(Cc3ccccc3)C=C2C1=O (stereo unspecified)	8	17	0	20	-11	94	nt	nt
CCc1nnc(NS(=O)(=O)c2ccc(N/C=C/C(=O)c3ccc(OC)cc3)cc2)s1	6	59*	2	26	-5	105	65*	29*
CC(C)(C)CSc1nnc(-c2cccnc2)n1Cc1ccccc1	nt	-2	nt	nt	nt	nt	nt	nt
COc1ccccc1NC(=O)NNC(=O)c1cc2ccccc2cc1O	8	42*	1	-4	-2	115	34	11*
CC1CCc2sc3c(c2C1)c(=O)n(CC(=O)O)c(=O)n3Cc1ccc(Cl)cc1 (stereo unspecified)	10	54*	-1	1	-1	100	49*	13*
Oc1ccccc1-c1nc2c3ccccc3c3ccccc3c2[nH]1	2	56*	2	11	-5	98	39*	29*
CC(C)C(OC(=O)C1=Cc2ccccc2OC1)C(=O)NCC1CCCO1 (stereo unspecified)	5	35*	0	15	-5	105	48*	17*
SMILES	DAGLB inh	rCAG binder	MsrA inhibitor	NadD inh	bovine MsrA act	DSG3 Ab inh	rCAG bind conf	DNA CAG counter
Cc1ccc2nc(-c3ccc(NC(=O)CSc4nnc(-c5cccc(Cl)c5)n4Cc4ccco4)cc3)sc2c1	nt	45*	nt	nt	nt	nt	16	8.7*
Cc1cc(C)cc(C(=O)OCCN(C)C2CN(Cc3cn(Cc4ccc([N+](=O)[O-])cc4)nn3)S(=O)(=O)C2)c1 (stereo unspecified)	nt	3	nt	nt	nt	nt	nt	nt
COc1ccc(C(C)=O)cc1COC(=O)c1ccc2ccccc2n1	-2	-3	4	-1	-4	97	nt	nt
C/C(=N\NC(=S)NC(C)C)c1ccc(Cl)s1	-1	-3	4	1	-5	85	nt	nt
CCOc1ccc(NC(=S)NNC(=O)c2cc(Br)ccc2Cl)cc1	4	38*	2	0	4	99	30	8.8*
O=C(O)c1cc(S(=O)(=O)N(Cc2ccccc2)c2ccc(Cl)cc2)ccc1Cl	16	54*	-1	-5	1	89	43*	9.8*
COC(=O)C1=CN(c2ccc(C(C)(C)C)cc2)C(N)=C(C#N)C1c1cccc2ccccc12 (stereo unspecified)	nt	14	-1	nt	nt	nt	nt	nt
CC(C)(C)NC(=O)C(c1ccc(C#N)cc1)n1c(=O)c(-c2ccco2)nc2ccccc21 (stereo unspecified)	nt	37*	1	nt	nt	nt	24	13*
Cn1cnnc1SCc1ccccc1	0	1	0	-4	1	111	nt	nt
O=C(Nc1cccc(C(=O)O)c1)/C(=C/c1ccc2c(c1)OCO2)NC(=O)c1cccc(Br)c1	7	42*	3	10	-3	98	25	6.1*
Cc1ccc(C)c(CC(=O)N2CCCCC2c2cc(C(=O)Nc3ccc(F)c(Cl)c3)no2)c1 (stereo unspecified)	nt	9	2	2	-4	nt	nt	nt
CC1(C)C=Cc2c(c3c(c4c(=O)c(-c5ccc(O)cc5)coc24)OC(C)(C)CC3)O1	1	7	1	27	-4	nt	nt	nt
